Sampled rows, rich in hits. Any-hit rate of the full collection: about 2.6%.
AmpC det inh = AmpC beta-lactamase inhibition, detergent assay. P00811. purified AmpC, nitrocefin hydrolysis with detergent. Potency, µM (series often up to 28.7 µM), inactives show at the highest dose activity change, negative = inhibition. hit rate 0.09% among 71,000; active means well fitted curve in the direction sought with a large enough effect; inconclusive means small, poorly fitted or top-dose-only effect; further: on the % scale 0 is the no-effect control and ±100 the full control effect
Target sequence (P00811 whole entry, looked up): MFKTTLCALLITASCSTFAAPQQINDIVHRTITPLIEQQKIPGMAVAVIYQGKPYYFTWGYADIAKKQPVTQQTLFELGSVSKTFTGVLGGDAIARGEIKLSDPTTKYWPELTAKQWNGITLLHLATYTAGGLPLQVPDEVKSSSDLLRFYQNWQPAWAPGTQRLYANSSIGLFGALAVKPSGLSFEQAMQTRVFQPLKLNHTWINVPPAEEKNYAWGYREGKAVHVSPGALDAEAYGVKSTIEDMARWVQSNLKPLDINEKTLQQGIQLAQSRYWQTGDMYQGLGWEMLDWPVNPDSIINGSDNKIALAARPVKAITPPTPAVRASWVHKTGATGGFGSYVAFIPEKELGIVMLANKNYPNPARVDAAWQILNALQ
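E. coli AmpC (5.3 nM) in 20 mM phosphate pH 7.0 with 0.01% Triton X-100, preincubated 15 min RT with compound; nitrocefin (2 uL of 800 uM stock) hydrolysis followed by 480 nm absorbance every 20 s over 4 min.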
LT uptake inh = blocks cellular internalization of anthrax lethal toxin | Cells, anthrax lethal toxin internalization, FRET ratio (460/530) | Potency, µM (series often up to 40 µM), for the others: top-dose activity change, negative = inhibition, most hits filed as inhibitors | hit rate 0.67% among 70,000; further: on the % scale 0 is the no-effect control and ±100 the full control effect; nearly all actives have a fitted effect of over 50% in size
AmpC nodet inh = blocks E. coli AmpC beta-lactamase in absence of detergent; P00811; AmpC nitrocefin hydrolysis, absorbance 480 nm, no detergent; Potency, µM (highest dose often 28.7 µM), without a hit: top-dose activity change, negative = inhibition; hit rate 1.8% among 71,000; AID 585; further: % of control where 0% means no effect
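AmpC, 20 mM phosphate pH 7.0; 15 min cpd preinc, RT; start with nitrocefin (800 uM stock); A480 kinetic read, 20 s intervals, 4 min. No-enzyme wells = negative control.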
Prx2 Sm inh = blocks S. mansoni peroxiredoxin 2 enzymatic activity | S. mansoni Prx2 activity coupled to TGR/GSH (TGR is thioredoxin glutathione reductase), NADPH fluorescence loss, qHTS | Potency, µM | AID 448 | hit rate 0.07% among 65,000
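qHTS, coupled TGR/Prx2 format; 15 min compound preincubation at RT; reaction started with H2O2 (2.5 mM aliquot); kinetic NADPH fluorescence decrease, ex 365/em 450 nm.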
* hit, by the source's call; u = inconclusive; x = not tested or not shown; [ ] = dose if it differs, or a comment. Unless noted, the call rests on the fitted dose curve. Potency means the concentration at half of the fitted maximal effect.

SMILES	AmpC det inh	LT uptake inh	AmpC nodet inh	Prx2 Sm inh
C=N[C@H](C(=O)N[C@@H]1C(=O)N2[C@@H]1SC(C)(C)[C@@H]2C(=O)O)c1ccccc1	0.158µM*	u	0.126µM*	>57
CCOc1ccc(C2CC(c3cccc(C)c3)n3ncnc3N2)cc1 (centres undefined)	13.3%	-13.4%	83.4%	>57
N#CC1=C2SCN(Cc3ccco3)CN2C(=O)CC1c1c(F)cccc1Cl (centres undefined)	9.5%	-10.7%	3.98µM*[single pt active]	>57
CCC(Sc1nccn1C)C(=O)Nc1nnc(C)s1 (centres undefined)	8.1%	-10.2%	3.98µM*[single pt active]	>57
O=C(Nc1nc(-c2cccs2)cs1)c1ccc(Cl)s1	12.3%	10µM*	u	>57
O=C1C(SCCO)=C(SCCO)C(=O)c2ccccc21	9.9%	3.98µM*	10.5%	>57
CN(C)CCCN1c2ccccc2Sc2ccc(Cl)cc21	0.7%[12.8 µM]	u	51.9%[12.8 µM]	>57
O=C1CCc2cc(S(=O)(=O)NC(Cc3ccccc3)C(=O)NC3CCCC3)ccc2N1 (centres undefined)	14.5%	-16.7%	3.98µM*[single pt active]	>57
CC(C)(C)OC(=O)N[C@@H](Cc1ccccc1)c1nnc(S(=O)(=O)Cc2cccc(F)c2)o1	5.01µM*	10µM*	3.98µM*	>57
CC1(C)Cn2c(nnc2-c2ccccc2)S1	-0.6%	-5.7%	-3.0%	>57
CN(c1nnc(N)s1)C1CCCCC1	21.1%	-2.3%	3.98µM*[single pt active]	>57
COc1cc2c(=O)n(Cc3ccco3)c(=O)n(CC(=O)c3ccc(Br)cc3)c2cc1OC	-2.4%	-0.4%	106.4%	>57
COc1ccc(OC)c(C2CC(=O)N3CN(c4ccc(C)c(Cl)c4)CSC3=C2C#N)c1 (centres undefined)	11.0%	-15.1%	-7.6%	>57
CC(=O)OC1c2ccccc2C(=O)N1Cc1ccccc1Cl (centres undefined)	9.4%	-5.2%	3.98µM*[single pt active]	>57
O=c1cc(-c2ccccc2)oc2cc(O)cc(O)c12	-1.0%[12.8 µM]	-4.9%[3.58 µM]	-12.1%[12.8 µM]	>57
O=c1c[n+](CC[n+]2cc(=O)o[nH]2)[nH]o1	-3.7%[5.75 µM]	7.1%[8 µM]	7.9%[5.75 µM]	>57
Oc1ccc(-c2nc(-c3ccc(O)c(O)c3)cs2)cc1	1.0%	12.6µM*	-23.5%	x
CC1=C(C(=O)Nc2ccccc2)C(c2ccco2)C(C#N)=C(SCc2ccccc2)N1 (centres undefined)	8.6%	u	5.01µM*	x
Cc1ccc(C(=O)Cn2c3c(sc2=N)CCCC3)cc1	-3.1%	15.8µM*	47.1%	>57
COC(=O)C/C=C\[C@@H](C)[C@@H](/C=N\OC[C@@H](O)[C@H]1O[C@H]2OC(C)(C)O[C@H]2[C@@H]1O)NS(=O)(=O)c1ccc(C)cc1	x	2.6%[1.6 µM]	x	x
O=C(Nc1cccc(-c2nc3ccccc3[nH]2)c1)c1cccc(NC(=O)c2ccco2)c1	-6.4%	15.8µM*	-17.2%	x
Cc1c(C(=O)NCc2ccc3c(c2)OCO3)oc2ccc(S(=O)(=O)N3CCC(C)CC3)cc12	-5.4%	-14.3%	3.6%	>57
Cn1c(=O)oc2cc(S(=O)(=O)N3CCCC(C(=O)NCc4ccc5c(c4)OCO5)C3)ccc21 (centres undefined)	10.6%	24.3%	3.98µM*[single pt active]	>57
COc1cccc(OC)c1OCCNC[C@@H]1CSc2ccccc2O1	-1.5%	u	35.5%	>57
Cc1noc(NS(=O)(=O)c2ccc(NC(=O)COc3ccc(Cl)cc3Cl)cc2)c1C	12.1%	u	6.31µM*	x
SMILES	AmpC det inh	LT uptake inh	AmpC nodet inh	Prx2 Sm inh
CCn1c(SCC#N)nc2c(c1=O)C1(CCCC1)Cc1ccccc1-2	18.4%	10µM*	7.6%	>57
COc1ccc(OCc2nnc3n2N=C(c2ccc(OC)cc2)CS3)cc1	14.4%	-1.3%	3.98µM*[single pt active]	>57
CCc1ccc(C(=O)CSC2=C(C#N)C(c3ccco3)C(C(C)=O)=C(C)N2)cc1 (centres undefined)	9.7%	u	12.6µM*	x
CCOC(=O)CS(=O)(=O)c1nc(-c2ccccc2)cc(C(F)(F)F)n1	-8.1%	3.16µM*	-3.0%	>57
COc1ccc(CCCO[C@@H](Cn2ccnc2)c2ccc(OC)cc2)cc1	-9.9%	u	94.9%	>57
CN1C[C@@H](O)[C@@H](O)[C@@H](O)[C@@H]1CO	0.4%	0.2%	-3.1%	>57
O=C(c1ccco1)N1CCC2(CC1)CCN(c1cccc(-c3ccccc3)c1)CC2	-3.3%	-0.4%	124.9%	>57
COc1cccc(C2CC(c3cccc(OC)c3)n3nc(N)nc3N2)c1 (centres undefined)	11.9%	3.5%	3.98µM*[single pt active]	>57
Cc1cc(N2CCOCC2)nc2ccc(NC(=O)C3CCC(C)CC3)cc12 (centres undefined)	-2.2%	-2.1%	100.3%	>57
CCC/C=C(\CCC)C(NS(=O)(=O)c1cccs1)c1ccc(C(=O)OC)cc1 (centres undefined)	6.4%	u	-11.2%	>57
Cc1ccc(S(=O)(=O)Cc2ccc(C(=O)N3CCCCCC3)o2)cc1	15.4%	-7.7%	49.1%	>57
Cc1csc(NC(=O)C(CC(C)C)NS(=O)(=O)c2ccc3c(c2)oc(=O)n3C)n1 (centres undefined)	8.5%	1.2%	3.98µM*[single pt active]	>57
CNc1nc(Nc2ccc(C(C)=O)cc2)nc(OC(C(F)(F)F)C(F)(F)F)n1	2.0%	10µM*	38.0%	>57
CCn1c(SCC(=O)c2cc(OC)ccc2OC)nnc1-c1ccncc1	-3.8%	x	31.2%	>57
COc1cc(/C=C\C(=O)N2CCC=CC2=O)cc(OC)c1OC	-0.2%[12.8 µM]	u	3.5%[12.8 µM]	>57
CCC(=C(CC)c1ccc(O)cc1)c1ccc(O)cc1	3.4%[12.8 µM]	-8.2%[3.58 µM]	-18.9%[12.8 µM]	>57
CCn1cc(C(=O)NCC2CCCO2)c(=O)c2cc(S(=O)(=O)N(C)C)ccc21 (centres undefined)	12.8%	3.6%	3.98µM*[single pt active]	>57
Cc1nnc(SCCc2ccccc2)[nH]c1=O	10.9%	2.1%	-18.7%	>57
O=C1c2ccccc2NC(c2ccco2)N1O (centres undefined)	0.2%	-3.1%	-8.8%	x
O=C(NCc1ccco1)c1ccc(CS(=O)(=O)c2cccc(C(F)(F)F)c2)o1	-0.7%	11.2%	26.0%	>57
Brc1ccccc1Cn1c(-c2cncs2)nc2ccccc21	11.9%	10µM*	58.4%	>57
O=[N+]([O-])c1ccc(Cl)cc1Cl	9.5%	1.5%	-2.7%	x
O=C(CC(=O)c1cc(Cl)ccc1O)c1ccccc1	8.4%	7.94µM*	-2.4%	x
COc1cccc2cc3c(=O)n(-c4ccccc4)nc-3oc12	10.6%	6.7%	3.16µM*[single pt active]	>57
COCCNC(=O)c1cc2c(=O)n(C)c3ccccc3c2n1C	15.0%	-8.4%	3.98µM*[single pt active]	>57
SMILES	AmpC det inh	LT uptake inh	AmpC nodet inh	Prx2 Sm inh
CC(C)CC(=O)N1CCN(Cc2cccc(F)c2)CC1	14.1%	-2.1%	45.9%	x
O=C(C1=C(O)C(=O)N(Cc2ccccc2)C1c1ccncc1)c1ccco1 (centres undefined)	-2.3%	1.0%	-0.2%	>57
O=C(O)c1ccc(C2SCC(=O)N2Cc2ccccc2)cc1 (centres undefined)	4.9%	-15.6%	-7.5%	>57
O=C(Nc1nnc(N2CCCCCC2)s1)c1cc(-c2ccc(Br)cc2)on1	11.2%	-10.7%	3.98µM*[single pt active]	>57
O=C(Nc1cccc(Br)c1)c1cc2ccccc2o1	-2.7%	5.01µM*	-3.8%	x
CCOC(=O)C1CCCN(c2c(N3CCC(N4CCCCC4)CC3)c(=O)c2=O)C1 (centres undefined)	12.8%	-22.0%	3.98µM*[single pt active]	>57

Screens: PubChem, National Center for Advancing Translational Sciences (NCATS)
